Source: PubChem BioAssay AID1894 (NMMLSC, 2009)
The whole screen tested about 5,900 compounds, of which about 100 (1.7%) were called active.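 Rule for the calls: active = binding response below 72% of control, or above a set upper limit, though filed actives all read lower; inactive = the rest.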 Many of the other results were omitted from the sample, so actives are more common in it than they were.

Biological target: Mitogen-activated protein kinase kinase kinase 3 (Homo sapiens) (UniProt Q99759)
Assay: blockers of MEK5-MEKK3 PB1 association – biochemical, bead multiplex flow cytometry, single concentration, wildtype, confirmation (AID 1894);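 note: 100% = DMSO only wells and 0% = binding blocked by excess unlabeled MEK5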
Conditions: Alexa488-MEK5 binding to MEKK3, at 10 µM, stronger effect = lower value

Chain of Mitogen-activated protein kinase kinase kinase 3 (Homo sapiens) (Q99759 whole entry, looked up): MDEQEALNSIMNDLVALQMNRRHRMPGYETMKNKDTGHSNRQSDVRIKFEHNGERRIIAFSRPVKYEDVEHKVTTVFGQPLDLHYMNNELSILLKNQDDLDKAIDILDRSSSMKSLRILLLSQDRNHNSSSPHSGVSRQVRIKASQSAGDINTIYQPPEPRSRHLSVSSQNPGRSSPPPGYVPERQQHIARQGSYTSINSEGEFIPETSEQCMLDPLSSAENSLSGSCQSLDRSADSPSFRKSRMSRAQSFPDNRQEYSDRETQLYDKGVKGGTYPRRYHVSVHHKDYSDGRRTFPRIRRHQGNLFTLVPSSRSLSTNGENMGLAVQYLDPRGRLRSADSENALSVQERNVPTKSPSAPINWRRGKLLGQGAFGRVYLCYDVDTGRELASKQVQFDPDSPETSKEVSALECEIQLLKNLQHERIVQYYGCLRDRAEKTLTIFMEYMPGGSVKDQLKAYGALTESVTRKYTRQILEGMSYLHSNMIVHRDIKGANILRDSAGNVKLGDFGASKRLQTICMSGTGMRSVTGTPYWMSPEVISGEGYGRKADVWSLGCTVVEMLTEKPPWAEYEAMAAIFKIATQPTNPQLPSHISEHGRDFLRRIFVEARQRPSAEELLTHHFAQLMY

Compound | binding response (% of control)
Cc1ccccc1-c1ccc(Nc2ccc(C(=O)N3CCOCC3)cc2)nn1 | 102% (inactive)
C=CCn1c(P(C)(=O)O)nc2ccccc21 | 97% (inactive)
O=c1c2ccccc2c(-c2ccccc2)nn1Cc1ccccc1 | 97% (inactive)
Cc1c(-c2ccccc2)cn2c1-c1ccc(C)n1CC2 | 93% (inactive)
FC(F)(F)c1cccc(N/N=C/c2ccccc2)c1 | 105% (inactive)
COc1ccc(CCn2c(NN=C3CCCC3)nc3c2c(=O)[nH]c(=O)n3C)cc1 | 106% (inactive)
Cn1c(C(=O)NCCCN2CCCCC2)cc2sccc21 | 109% (inactive)
O=C(NCc1ccccc1Cl)NC(=O)c1csc([N+](=O)[O-])c1 | 103% (inactive)
CC(C)CC(=O)N1CCN(Cc2ccccc2Br)CC1 | 107% (inactive)
C/C=C/c1ccc(OCCCCN2CCC(C)CC2)c(OC)c1 | 103% (inactive)
O=C(O)CC(Cc1ccccc1)C(=O)Nc1ccc([N+](=O)[O-])cc1 (configuration not stated) | 100% (inactive)
Cc1cc(C(=O)OCC(=O)N2c3ccccc3NC(=O)C2(C)C)c(C)n1-c1ccccc1 | 106% (inactive)
O=C(NCC1CCCCC1)c1cc(S(=O)(=O)N2CCCCC2)ccc1N1CCOCC1 | 91% (inactive)
O=C(COC(=O)CNC(=O)c1ccco1)Nc1ccc(F)cc1 | 103% (inactive)
O=C(NCCCN1CCCCCC1)c1ccc(N2CCCC2=O)cc1 | 110% (inactive)
c1ccc2c(c1)C(=NC1CCCCC1)NC2=NC1CCCCC1 | 104% (inactive)
Cc1cc(C)nc(-n2ncc3c2CC(c2ccc(C(C)C)cc2)CC3=O)n1 (configuration not stated) | 99% (inactive)
O=C1Nc2ccc(Br)cc2/C1=N/N=C/C1=C(N2CCOCC2)C(=C\c2ccccc2)/CC1 | 54% (active)
C[N+](C)(C)CCNC(=O)c1c(O)c2c([nH]c1=O)CCCC2 | 99% (inactive)

Compound | binding response (% of control)
Cc1cc2cc(CNC(=O)c3cccs3)ccc2[nH]1 | 77% (inactive)
CCc1ccc2nc(Nc3ncc(C(C)=O)c(C)n3)nc(C)c2c1 | 102% (inactive)
COc1cccc(Nc2ncccc2C(=O)O)c1 | 101% (inactive)
CCOc1ccc(NC(=O)Nc2cc(C)ccc2OC)cc1 | 100% (inactive)
COc1cc(NC(=S)NCc2ccco2)c(OC)cc1Cl | 104% (inactive)
CCN1CCN(c2nc(Nc3cc(OC)ccc3OC)nc(Nc3cc(OC)ccc3OC)n2)CC1 | 106% (inactive)
O=C1NCC(=O)N(Cc2ccccc2)/C1=C/c1ccccc1 | 91% (inactive)
COc1cc(-c2nc(-c3ccncc3)no2)cc(OC)c1OC | 104% (inactive)
COc1cccc(NC(=S)NCCCN2CCOCC2)c1 | 106% (inactive)
CC(=O)Nc1ccc(N2CCOCC2)c(C(=O)Nc2cccc(C)c2)c1 | 105% (inactive)
CCO[C@H]1OC(C(=O)N2CCOCC2)=C[C@@H](c2ccc3c(c2)OCO3)[C@@H]1CCCO | 104% (inactive)
O=C(c1ccc(Br)o1)N(c1ccccn1)C1CCCCC1 | 98% (inactive)
COc1ccc(CC(=O)N2N=C(C)CC2(O)C(F)(F)F)cc1 (configuration not stated) | 98% (inactive)
O=C(Nc1ccn(Cc2ccccc2)n1)c1cccc(F)c1 | 100% (inactive)
O=C(O)/C(=C/c1cccnc1)NC(=O)c1ccccc1 | 104% (inactive)
COc1cc(C)nc(N2CCCC(C(=O)NCC(C)C)C2)n1 (configuration not stated) | 96% (inactive)
Cc1c(CN2CCC(CO)(CCOc3ccccc3)CC2)[nH]c2ccc(Cl)cc12 | 112% (inactive)
Cc1onc(-c2ccccc2Cl)c1C(=O)OCC(=O)c1ccccc1 | 100% (inactive)
CC(C)C(=O)N1c2ccccc2NC2=C(C(=O)CCC2)C1c1ccc(N(C)C)cc1 (configuration not stated) | 106% (inactive)

Compound | binding response (% of control)
O=C(Cc1cccs1)N/N=C/c1ccc(OCc2ccccc2)cc1 | 104% (inactive)
Fc1ccc(-c2ccc(CNCc3ccccn3)o2)cc1Cl | 103% (inactive)
C#CCOCCOCCOCCNc1nc(N2CCN(C(=O)[C@H](CCCCN)n3cc([C@@H](N)C(C)CC)nn3)CC2)nc(N2CCN(C(=O)[C@H](Cc3ccc(O)cc3)n3cc([C@@H](N)C(C)CC)nn3)CC2)n1 (some centres not stated) | 109% (inactive)
COc1ccc(CNC(=O)C2CCN(S(C)(=O)=O)CC2)cc1 | 102% (inactive)
c1ccc(CN2CCC(N=C3NN=C(c4ccc5c(c4)OCCO5)CS3)CC2)cc1 | 117% (inactive)
CCN(CC)C(=O)CC(c1ccc2c(c1)OCO2)c1c(OC)cc(OC)c2c(-c3ccccc3)cc(=O)oc12 (configuration not stated) | 103% (inactive)
CCOC(=O)c1c(Cc2ccc(Cl)cc2)c[nH]c1C | 107% (inactive)
Cc1ccc(S(=O)(=O)NC(=O)N2CCCC(C)(C)C2)cc1 | 98% (inactive)
C=CCN(CC=C)S(=O)(=O)c1ccc(C(=O)Nc2sc3c(c2C(N)=O)CCCCC3)cc1 | 100% (inactive)
CCOC(=O)CN(C)S(=O)(=O)c1ccc(-c2cc(C(=O)OC)sc2C(F)(F)F)cc1 | 103% (inactive)
CCOC(=O)C(NS(=O)(=O)c1ccc(C)cc1)(C(F)(F)F)P(=O)(OCC(C)C)OCC(C)C (configuration not stated) | 94% (inactive)
CC1CN(C(=O)c2ccccc2NS(=O)(=O)c2cccc([N+](=O)[O-])c2)CC(C)O1 (configuration not stated) | 101% (inactive)
COc1ccc(CCNC(=O)CSc2nnc3ccc(-c4ccncc4)nn23)cc1 | 105% (inactive)
Cc1nn(-c2ccccc2)c(NC(=O)c2cccs2)c(-c2ccc(Cl)cc2)c1=O | 101% (inactive)
O=C(/C=C/Nc1ccccc1)c1cnc(-c2ccccc2)s1 | 106% (inactive)
CCCN(CCC)c1nc2c(C)cccn2c(=O)c1/C=C1/SC(=S)N(Cc2ccco2)C1=O | 86% (inactive)
COc1cc(/C=C2\SC(=S)N(Nc3ncc(C(F)(F)F)cc3Cl)C2=O)cc(OC)c1OC | 90% (inactive)
CCOC(=O)Cc1csc(NC(=O)CSc2nc(C)cc(=O)[nH]2)n1 | 99% (inactive)
CCOc1cc(C2C(C(=O)OC)=CN(C3CCCC3)C=C2C(=O)OC)cc(Br)c1O | 109% (inactive)
